# Assay outcomes: PubChem BioAssay, National Center for Advancing Translational Sciences (NCATS)
# IP6K1 inhibitor = IP6K1 kinase inhibition. Q92551. IP6K1 kinase, ADP-Glo luminescence, 2 h; stronger effect = lower value. activity change, % (series mostly up to about 58 µM). 140,000 compounds, 0.81% hits. AID 1645851; in the data active means activity change below about -25%
#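 ADP-Glo luminescence measures ADP made by human IP6K1 during a 2 h RT reaction with ATP/IP6 (mix at 1.3 mM/130 uM); top library doses 57.5 and 19.1 uM final.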
# GPT2 inhibitor = inhibitors of human GPT2 alanine aminotransferase | Q8TD30 | Recombinant GPT2, coupled pyruvate oxidase/HRP Amplex Red fluorescence | Potency, µM (doses to about 57.7 µM), usual class: inhibitors | 100,000 compounds, 0.25% hits | AID 1671188; further: nearly all actives have a fitted effect of over 60% in size
# Target sequence (Q8TD30 whole entry, looked up): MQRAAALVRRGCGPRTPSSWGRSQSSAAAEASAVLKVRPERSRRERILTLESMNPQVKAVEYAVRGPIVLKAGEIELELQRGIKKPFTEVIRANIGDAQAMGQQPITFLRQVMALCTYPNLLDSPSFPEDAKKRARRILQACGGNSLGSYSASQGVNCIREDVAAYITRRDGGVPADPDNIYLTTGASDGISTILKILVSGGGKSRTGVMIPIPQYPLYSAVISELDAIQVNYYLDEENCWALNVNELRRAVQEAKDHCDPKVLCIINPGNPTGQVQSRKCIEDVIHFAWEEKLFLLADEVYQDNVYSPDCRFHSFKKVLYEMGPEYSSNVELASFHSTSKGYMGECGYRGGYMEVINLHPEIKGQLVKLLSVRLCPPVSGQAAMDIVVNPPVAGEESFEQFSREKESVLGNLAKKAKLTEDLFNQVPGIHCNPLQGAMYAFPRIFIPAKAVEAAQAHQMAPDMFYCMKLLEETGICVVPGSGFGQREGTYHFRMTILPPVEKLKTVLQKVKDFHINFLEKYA
#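 Fluorescence of coupled pyruvate oxidase/HRP/Amplex Red system (50uM Amplex, 30 min, dark) reports pyruvate formed by GPT2. Enzyme reaction: 10ng/uL GPT2, 2mM L-alanine, 250uM a-KG, 30 min room temperature, pH 7.5; 50uM AOA control.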
# IP6K1 conf = human IP6K1 inhibition, confirmatory; shares compounds with IP6K1 inhibitor; recombinant IP6K1 kinase, ADP-Glo luminescence, 2 h; Potency, µM (highest dose often 49 µM), actives largely listed as inhibitors; 1,200 compounds, 13% hits; AID 1645852; further: nearly all actives have a fitted effect of over 65% in size
# Numbers stand for hits; i = inactive; ? = inconclusive; nt = no result given; ! = not confirmed by another sample; [ ] = another dose, or the depositor's remark. A selection: hits, their analogues and other compounds. The true share with any hit is near 0.82%. Unless noted, the call rests on the fitted dose curve; in most records, active means well fitted curve in the direction sought with a large enough effect; inconclusive means small, poorly fitted or top-dose-only effect, or another doubt; inactive means no such curve, though single readings can be large; an effect the other way counts as inactive or inconclusive.
SMILES,IP6K1 inhibitor,GPT2 inhibitor,IP6K1 conf
CCCC(=O)NCc1cc2c(nc1OC)CN(C1CCCC1)C2=O,i,i,nt
CCCc1nc(NCc2ccc(-c3noc(C)n3)cc2)c2cnn(C)c2n1,i,i,nt
CCCc1cc(CNC(=O)c2ccc(NC3CCOC(C)(C)C3)nc2)on1 (configuration not stated),i,i,nt
O=Cc1cccc(-c2cc(C(F)(F)F)ccc2Cl)c1,i,i,nt
Cc1ccc(S(=O)(=O)n2nc(C)c(S(=O)(=O)N3CCCCCC3)c2C)cc1C,-27,nt,i
COc1ccc(C(=O)NCCc2sc(-c3ccc(F)cc3)nc2C)cc1OC,i,nt,nt
O=C(C1CCCC1)N1CCC(Oc2cccc(F)c2)C1 (configuration not stated),i,i,nt
c1ccc(CN2CC[C@H](c3nnc(-c4ccncc4)o3)C2)cc1,i,i,nt
Cc1ccc2nc(C3CCN(CC(C)C)CC3)[nH]c(=O)c2c1,i,i,nt
O=C(c1cc(O)c(O)c(O)c1)c1ccc(O)c(O)c1O,-67,?,i
COc1ccc2c(c1)C(COCc1ccccc1)CC(C)(C)CO2 (configuration not stated),i,nt,nt
CCCc1noc(-c2cn(C3CCN(C(=O)c4ccoc4)CC3)nn2)n1,i,i,nt
COc1ccc(-c2nc3cc(C)ccn3c2NC(=O)c2ccc(C)c(C)c2)cc1,i,nt,nt
Cn1c(=O)c2c(-c3ccccc3)n(CCCO)cc2n(C)c1=O,i,nt,nt
CC(C)C(=O)c1cc2c(cc1NC(=O)c1ccccc1F)OCCO2,-28,nt,i
NS(=O)(=O)c1ccc(C(=O)O)cc1,i,i,nt
Cn1ccn2ncc(C(=O)NC3CC(c4nnc(CO)n4C4CC4)C3)c12 (configuration not stated),i,i,nt
CSc1ncccc1C(=O)NC1CC(c2cc(=O)[nH]c(N)n2)C1 (configuration not stated),i,i,nt
CCN(CC)Cc1cnc2c(C(=O)N(CC)CC)cnn2c1,i,i,nt
Nc1nc(N)c(N=O)c(OCC2CCCCC2)n1,nt,i,nt
Cc1ccc(Nc2nc(-c3ccccc3)nc3ccccc23)cc1,i,nt,nt
CC(C)Cc1cn(C2CCN(CC(C)c3ccccc3)CC2)nn1 (configuration not stated),i,i,nt
O=C(Nc1ccc(Cl)cc1)N1CCN(c2ccc3nnc(-c4ccccc4)n3n2)CC1,-30!,nt,?
COc1ccc(-c2ccc(C(=O)N(C)C)c(Cl)c2)nn1,-46.2,nt,?
O=C(Nc1cccc(C(F)(F)F)c1)c1cnc2c(c1)N(Cc1ccccc1)CCC2,i,i,nt
SMILES,IP6K1 inhibitor,GPT2 inhibitor,IP6K1 conf
CN(C)c1cc(=O)c2ccnc(-c3cccc(CO)c3)c2o1,-25,i,i
Cc1ccc(S(=O)(=O)N(C)CC2CCOC2)cc1F (configuration not stated),i,i,nt
CC(=O)Nc1cc(C(=O)N2CCC(C)CC2)c2ccc(C)nc2c1,i,i,nt
Fc1ccc(-c2cc(C(F)(F)F)nc(NCc3ccccc3)n2)cc1,i,nt,nt
CCc1nnc(NS(=O)(=O)c2ccc(NC(=S)NC(=O)/C=C/c3ccc(F)cc3)cc2)s1,-29.1,i,20.6µM
O=C(O)c1cc(O)c(O)c(O)c1,-28,?,i
COc1ccc(-c2cc(C(=O)Oc3cccc(C)c3)c3cc(C)ccc3n2)cc1,-30,nt,i
COc1ccc(-c2ccc(C(=O)N(C)c3ccccc3)cc2)nn1,i,nt,?
O=C(OC1C=C(CO)C2C(OC3OC(CO)C(O)C(O)C3O)OC=CC12)c1ccc(O)cc1 (configuration not stated),i,i,nt
CN(C)CCCN(C(=O)c1ccc2c(c1)OCCO2)c1nc2ccccc2s1,i,nt,nt
O=C(CN1C(=O)COc2ccc(S(=O)(=O)NC3CCCC3)cc21)Nc1ccc(F)c(Cl)c1,i,nt,nt
CCCc1nc(CN(CC)C(=O)c2ccc(NC(=O)C3CCC3)cc2)no1,i,i,nt
COc1ccc(CCN2C(=O)O[C@@H]3CN(C(=O)CN)C[C@@H]32)cc1,i,i,nt
CCCCNc1nc2c(-c3cccc(C)c3)nnn2c2ccccc12,i,nt,nt
CCC(=O)c1cc2c(cc1NC(=O)c1ccccc1F)OCCO2,i,nt,nt
CN1CCN(C(=O)Nc2cccc(Cl)c2)c2cccnc21,-32.4,nt,i
FC(F)(F)c1ccccc1-c1nc(NCc2ccc(Cl)cc2)c2ccccc2n1,nt,nt,i
COc1cc(C(C)C)c(Oc2cnc(NC(CO)CO)nc2N)cc1I,nt,i,nt
Cc1ccc(CCNC(=O)CCn2nc(-c3ccc(Cl)cc3)ccc2=O)cc1,-28,nt,i
CCN(CC)C(=O)c1ccc(Nc2nc(OCC3CCCCC3)c3[nH]cnc3n2)cc1,-41,i,10µM
Cc1ccc(OCc2nc(-c3ccc(C(=O)NCc4ccc(OC(C)C)cc4)cc3)oc2C)cc1,i,nt,nt
Cn1c(CCNC(=O)CC2CCOC3(CCN(S(C)(=O)=O)CC3)C2)nc2ccccc21 (configuration not stated),i,i,nt
NS(=O)(=O)c1ccc(Nc2nc(OCC3CCCCC3)c3[nH]cnc3n2)cc1,-47,i,4.1µM
COC(=O)NC1CCN(C(=O)c2ccc(-c3cccs3)cc2)CC1,i,i,nt
CNC(=O)c1ccn2cncc2c1,i,i,nt
SMILES,IP6K1 inhibitor,GPT2 inhibitor,IP6K1 conf
CC(C)CNC(=O)c1ccc2oc(-c3cccnc3)nc2c1,i,i,nt
FC(F)(F)c1ccccc1-c1nc(NCc2ccccc2)c2ccccc2n1,nt,nt,i
CCOC(=O)c1cccc(NC(=O)N2CC[C@@H](CC(=O)Nc3ccccc3)[C@@H](CC)C2)c1,i,i,nt
COc1ccc(-c2ccc(C(=O)NCc3ccccc3)cc2)nn1,i,nt,nt
COc1ccc(-c2noc([C@@H]3Cc4nc[nH]c4CN3C(=O)c3ccc(F)cc3)n2)cc1,i,i,nt
COc1ccccc1-c1ccc(CN2CCC(NC(=O)c3cccc(Cl)c3)C2)cc1 (configuration not stated),i,nt,nt
Cc1cccc(-c2nc3ccccc3n2Cc2ccccc2)c1,i,nt,nt
CCc1nc(C)sc1C(=O)N1CCCC(c2[nH]ncc2-c2ccccc2)C1 (configuration not stated),-30,i[11.5 µM],i
CCOc1ccc(CNC(=O)C2CCN(S(=O)(=O)c3cn(C)cn3)CC2)cc1,-26.3,nt,i
CCNC(=O)CCc1c(C)nn(-c2ccc(F)cc2)c1Oc1ccc(F)cc1F,i,i,nt
COc1ccc(Cc2nc3ccccc3n2Cc2ccccc2C)cc1,i,nt,nt
COc1cc2ncnc(Nc3cc(Br)c(O)c(Br)c3)c2cc1OC,i,?,?
CN(Cc1ccc2nsnc2c1)Cc1cc2n(n1)CCCNC2,-25,i,i
O=C(CN1C(=O)CCSc2ccc(S(=O)(=O)N3CCCC3)cc21)Nc1ccccc1Cl,i,nt,nt
COc1ccc(-c2cn3cc(C(=O)NCC(F)(F)F)nc3s2)cc1,i,i,nt
CC(C)COc1ccc(Nc2ncnc3ccc(Br)cc23)cc1,i,nt,nt
CCN1C(C(=O)c2ccccc2)=C(OC(=O)COc2ccccc2)c2ccccc2S1(=O)=O,-29,nt,?
COc1ccc2[nH]cc(CCNC(=O)C3Cn4cccc4C(=O)N3Cc3cccnc3)c2c1 (configuration not stated),i,i,nt
Cc1ccc(C)c(CN2C(=O)C(=O)c3ccccc32)c1,i,nt,nt
O=C(CC1CC1)N1CC(F)(F)C[C@H]1c1nc(-c2ccncc2)no1,i,i,nt
